Source: ChEMBL document CHEMBL1961873, “Compounds: GSK PKIS; Assays: Nanosyn kinase panel” (2012)

Assays:
[1] = target: Mast/stem cell growth factor receptor Kit (Homo sapiens) (UniProt P10721); details: at 1 µM
[2] = tested on: Mast/stem cell growth factor receptor Kit (Homo sapiens), P10721 [D816V]; details: at 0.1 µM
[3] = tested on: Mast/stem cell growth factor receptor Kit (Homo sapiens), P10721 [D816V]; details: at 1 µM
[4] = tested on: Mast/stem cell growth factor receptor Kit (Homo sapiens), P10721 [T670I]; details: at 0.1 µM
Chain of Mast/stem cell growth factor receptor Kit (Homo sapiens), P10721 [T670I] (P10721 whole entry T670I): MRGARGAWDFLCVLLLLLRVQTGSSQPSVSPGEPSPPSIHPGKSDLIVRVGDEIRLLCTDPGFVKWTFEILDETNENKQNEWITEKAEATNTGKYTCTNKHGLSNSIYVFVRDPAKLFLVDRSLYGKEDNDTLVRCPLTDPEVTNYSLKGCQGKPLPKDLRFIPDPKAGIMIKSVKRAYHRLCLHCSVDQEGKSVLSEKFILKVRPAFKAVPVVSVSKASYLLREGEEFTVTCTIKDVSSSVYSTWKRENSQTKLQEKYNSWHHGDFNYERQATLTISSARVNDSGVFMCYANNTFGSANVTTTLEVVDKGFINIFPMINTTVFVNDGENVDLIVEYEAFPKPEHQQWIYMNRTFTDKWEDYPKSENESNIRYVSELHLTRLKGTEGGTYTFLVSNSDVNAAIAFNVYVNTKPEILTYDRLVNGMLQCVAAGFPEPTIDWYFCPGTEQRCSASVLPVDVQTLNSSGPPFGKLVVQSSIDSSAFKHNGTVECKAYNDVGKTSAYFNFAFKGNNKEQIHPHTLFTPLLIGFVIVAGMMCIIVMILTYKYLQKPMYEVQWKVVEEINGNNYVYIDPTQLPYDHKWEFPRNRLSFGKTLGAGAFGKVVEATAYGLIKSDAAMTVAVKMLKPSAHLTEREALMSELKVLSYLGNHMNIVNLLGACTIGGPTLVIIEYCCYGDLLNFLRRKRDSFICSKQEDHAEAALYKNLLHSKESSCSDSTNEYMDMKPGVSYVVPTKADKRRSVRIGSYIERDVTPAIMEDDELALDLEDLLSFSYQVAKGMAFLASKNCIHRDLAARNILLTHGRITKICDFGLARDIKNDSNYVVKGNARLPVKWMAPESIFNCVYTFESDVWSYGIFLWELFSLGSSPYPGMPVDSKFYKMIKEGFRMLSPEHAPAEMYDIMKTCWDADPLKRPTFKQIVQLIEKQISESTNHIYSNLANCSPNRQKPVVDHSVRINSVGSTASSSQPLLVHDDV

[5] = tested on: Mast/stem cell growth factor receptor Kit (Homo sapiens), P10721 [T670I]; details: at 1 µM
[6] = tested on: Mast/stem cell growth factor receptor Kit (Homo sapiens), P10721 [V560G]; details: at 0.1 µM
Chain of Mast/stem cell growth factor receptor Kit (Homo sapiens), P10721 [V560G] (P10721 whole entry V560G): as the sequence (P10721 whole entry T670I) above, with V560G, I670T counted along it

[7] = tested on: Mast/stem cell growth factor receptor Kit (Homo sapiens), P10721 [V560G]; details: at 1 µM
[8] = target: Tyrosine-protein kinase Lck (Homo sapiens) (UniProt P06239); details: at 0.1 µM
Chain of Tyrosine-protein kinase Lck (Homo sapiens) (P06239 2-509 limits assumed): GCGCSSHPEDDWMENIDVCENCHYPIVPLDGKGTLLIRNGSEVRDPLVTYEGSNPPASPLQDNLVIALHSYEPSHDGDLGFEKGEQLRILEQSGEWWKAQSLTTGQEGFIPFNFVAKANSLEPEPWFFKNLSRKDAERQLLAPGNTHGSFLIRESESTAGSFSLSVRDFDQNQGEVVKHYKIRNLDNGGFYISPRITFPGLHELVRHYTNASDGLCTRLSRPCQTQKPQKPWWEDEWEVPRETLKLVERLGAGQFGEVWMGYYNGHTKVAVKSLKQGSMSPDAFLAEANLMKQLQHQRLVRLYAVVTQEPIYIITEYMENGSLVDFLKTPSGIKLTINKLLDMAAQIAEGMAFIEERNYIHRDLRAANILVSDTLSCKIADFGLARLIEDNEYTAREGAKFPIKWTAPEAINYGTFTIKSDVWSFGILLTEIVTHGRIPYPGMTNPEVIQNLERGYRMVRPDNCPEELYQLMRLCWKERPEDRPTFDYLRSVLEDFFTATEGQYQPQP

[9] = target: Tyrosine-protein kinase Lck (Homo sapiens) (UniProt P06239); details: at 1 µM
[10] = target: Leukocyte tyrosine kinase receptor (Homo sapiens) (UniProt P29376); details: at 0.1 µM
Chain of Leukocyte tyrosine kinase receptor (Homo sapiens) (P29376 whole entry): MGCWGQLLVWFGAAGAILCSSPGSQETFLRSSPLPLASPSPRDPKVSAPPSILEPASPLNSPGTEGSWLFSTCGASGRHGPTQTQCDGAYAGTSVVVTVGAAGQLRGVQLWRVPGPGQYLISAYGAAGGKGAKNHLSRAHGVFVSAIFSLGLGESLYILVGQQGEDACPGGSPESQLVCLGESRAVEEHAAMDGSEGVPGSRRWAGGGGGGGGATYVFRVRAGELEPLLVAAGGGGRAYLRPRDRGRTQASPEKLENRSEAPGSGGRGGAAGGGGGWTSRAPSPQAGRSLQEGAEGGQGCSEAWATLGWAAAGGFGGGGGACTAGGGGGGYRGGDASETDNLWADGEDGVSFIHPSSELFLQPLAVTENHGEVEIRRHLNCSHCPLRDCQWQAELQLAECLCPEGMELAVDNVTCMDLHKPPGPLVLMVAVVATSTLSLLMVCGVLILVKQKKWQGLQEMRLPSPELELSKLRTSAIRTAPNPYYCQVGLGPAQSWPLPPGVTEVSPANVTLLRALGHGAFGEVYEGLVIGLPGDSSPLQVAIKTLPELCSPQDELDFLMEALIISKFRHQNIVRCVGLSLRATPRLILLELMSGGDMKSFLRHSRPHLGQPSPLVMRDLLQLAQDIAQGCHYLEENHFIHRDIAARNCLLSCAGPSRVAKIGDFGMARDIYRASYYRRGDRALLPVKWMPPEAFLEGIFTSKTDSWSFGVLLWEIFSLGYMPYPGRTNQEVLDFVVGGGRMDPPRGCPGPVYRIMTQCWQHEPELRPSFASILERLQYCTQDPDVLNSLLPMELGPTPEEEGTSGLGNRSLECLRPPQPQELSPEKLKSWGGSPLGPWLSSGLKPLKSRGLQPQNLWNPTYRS

[11] = target: Leukocyte tyrosine kinase receptor (Homo sapiens) (UniProt P29376); details: at 1 µM
[12] = target: Tyrosine-protein kinase Lyn (Homo sapiens) (UniProt P07948); details: at 0.1 µM
Chain of Tyrosine-protein kinase Lyn (Homo sapiens) (P07948 2-512 limits assumed): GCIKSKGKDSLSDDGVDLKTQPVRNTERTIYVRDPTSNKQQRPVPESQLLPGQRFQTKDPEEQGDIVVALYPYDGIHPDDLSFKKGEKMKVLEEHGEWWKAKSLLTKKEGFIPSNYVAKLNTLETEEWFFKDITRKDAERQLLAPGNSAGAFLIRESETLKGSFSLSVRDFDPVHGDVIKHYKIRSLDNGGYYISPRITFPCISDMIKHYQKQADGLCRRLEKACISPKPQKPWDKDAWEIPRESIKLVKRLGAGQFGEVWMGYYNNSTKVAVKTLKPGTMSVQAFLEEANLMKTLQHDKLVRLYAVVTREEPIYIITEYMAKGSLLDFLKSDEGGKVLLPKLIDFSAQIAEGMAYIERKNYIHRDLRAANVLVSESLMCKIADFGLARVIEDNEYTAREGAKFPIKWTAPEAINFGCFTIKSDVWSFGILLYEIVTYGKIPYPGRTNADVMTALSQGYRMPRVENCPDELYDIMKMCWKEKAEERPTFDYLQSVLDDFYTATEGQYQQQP

[13] = target: Tyrosine-protein kinase Lyn (Homo sapiens) (UniProt P07948); details: at 1 µM
[14] = target: Tyrosine-protein kinase Lyn (Homo sapiens) (UniProt P07948); details: at 0.1 µM; remark: listed apart in the source
[15] = target: Tyrosine-protein kinase Lyn (Homo sapiens) (UniProt P07948); details: at 1 µM; remark: listed apart in the source
[16] = target: T1, Tyrosine-protein kinase Mer (Homo sapiens) (UniProt Q12866); details: at 0.1 µM
T1 sequence (whole entry): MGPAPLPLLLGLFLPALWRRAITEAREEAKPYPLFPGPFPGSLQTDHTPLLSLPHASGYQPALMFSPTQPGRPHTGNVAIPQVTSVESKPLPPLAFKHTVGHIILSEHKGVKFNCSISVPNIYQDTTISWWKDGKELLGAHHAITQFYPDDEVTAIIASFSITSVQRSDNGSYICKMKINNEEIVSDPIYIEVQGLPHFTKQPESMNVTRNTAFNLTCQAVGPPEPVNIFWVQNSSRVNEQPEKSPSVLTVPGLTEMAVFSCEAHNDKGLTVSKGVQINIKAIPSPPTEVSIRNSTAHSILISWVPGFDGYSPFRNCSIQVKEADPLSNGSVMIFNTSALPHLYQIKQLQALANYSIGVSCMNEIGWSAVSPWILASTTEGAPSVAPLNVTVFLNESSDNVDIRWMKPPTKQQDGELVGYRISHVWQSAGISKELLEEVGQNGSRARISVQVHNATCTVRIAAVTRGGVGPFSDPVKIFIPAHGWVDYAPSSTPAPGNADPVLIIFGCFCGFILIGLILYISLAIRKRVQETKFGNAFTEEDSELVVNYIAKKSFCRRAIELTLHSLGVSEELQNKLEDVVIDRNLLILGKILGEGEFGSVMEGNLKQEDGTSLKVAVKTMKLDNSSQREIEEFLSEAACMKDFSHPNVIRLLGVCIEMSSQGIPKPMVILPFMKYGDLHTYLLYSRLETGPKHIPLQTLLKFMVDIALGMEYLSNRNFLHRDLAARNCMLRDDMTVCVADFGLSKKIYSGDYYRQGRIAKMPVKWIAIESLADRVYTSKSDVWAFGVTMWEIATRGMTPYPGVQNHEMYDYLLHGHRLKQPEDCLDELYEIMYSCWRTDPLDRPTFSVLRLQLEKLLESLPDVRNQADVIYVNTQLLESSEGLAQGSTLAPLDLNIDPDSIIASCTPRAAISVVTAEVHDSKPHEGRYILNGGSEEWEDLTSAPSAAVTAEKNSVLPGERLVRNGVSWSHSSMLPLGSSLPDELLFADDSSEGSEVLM

[17] = target: T1, Tyrosine-protein kinase Mer (Homo sapiens); details: at 1 µM
[18] = target: Hepatocyte growth factor receptor (Homo sapiens) (UniProt P08581); details: at 0.1 µM
Chain of Hepatocyte growth factor receptor (Homo sapiens) (P08581 whole entry): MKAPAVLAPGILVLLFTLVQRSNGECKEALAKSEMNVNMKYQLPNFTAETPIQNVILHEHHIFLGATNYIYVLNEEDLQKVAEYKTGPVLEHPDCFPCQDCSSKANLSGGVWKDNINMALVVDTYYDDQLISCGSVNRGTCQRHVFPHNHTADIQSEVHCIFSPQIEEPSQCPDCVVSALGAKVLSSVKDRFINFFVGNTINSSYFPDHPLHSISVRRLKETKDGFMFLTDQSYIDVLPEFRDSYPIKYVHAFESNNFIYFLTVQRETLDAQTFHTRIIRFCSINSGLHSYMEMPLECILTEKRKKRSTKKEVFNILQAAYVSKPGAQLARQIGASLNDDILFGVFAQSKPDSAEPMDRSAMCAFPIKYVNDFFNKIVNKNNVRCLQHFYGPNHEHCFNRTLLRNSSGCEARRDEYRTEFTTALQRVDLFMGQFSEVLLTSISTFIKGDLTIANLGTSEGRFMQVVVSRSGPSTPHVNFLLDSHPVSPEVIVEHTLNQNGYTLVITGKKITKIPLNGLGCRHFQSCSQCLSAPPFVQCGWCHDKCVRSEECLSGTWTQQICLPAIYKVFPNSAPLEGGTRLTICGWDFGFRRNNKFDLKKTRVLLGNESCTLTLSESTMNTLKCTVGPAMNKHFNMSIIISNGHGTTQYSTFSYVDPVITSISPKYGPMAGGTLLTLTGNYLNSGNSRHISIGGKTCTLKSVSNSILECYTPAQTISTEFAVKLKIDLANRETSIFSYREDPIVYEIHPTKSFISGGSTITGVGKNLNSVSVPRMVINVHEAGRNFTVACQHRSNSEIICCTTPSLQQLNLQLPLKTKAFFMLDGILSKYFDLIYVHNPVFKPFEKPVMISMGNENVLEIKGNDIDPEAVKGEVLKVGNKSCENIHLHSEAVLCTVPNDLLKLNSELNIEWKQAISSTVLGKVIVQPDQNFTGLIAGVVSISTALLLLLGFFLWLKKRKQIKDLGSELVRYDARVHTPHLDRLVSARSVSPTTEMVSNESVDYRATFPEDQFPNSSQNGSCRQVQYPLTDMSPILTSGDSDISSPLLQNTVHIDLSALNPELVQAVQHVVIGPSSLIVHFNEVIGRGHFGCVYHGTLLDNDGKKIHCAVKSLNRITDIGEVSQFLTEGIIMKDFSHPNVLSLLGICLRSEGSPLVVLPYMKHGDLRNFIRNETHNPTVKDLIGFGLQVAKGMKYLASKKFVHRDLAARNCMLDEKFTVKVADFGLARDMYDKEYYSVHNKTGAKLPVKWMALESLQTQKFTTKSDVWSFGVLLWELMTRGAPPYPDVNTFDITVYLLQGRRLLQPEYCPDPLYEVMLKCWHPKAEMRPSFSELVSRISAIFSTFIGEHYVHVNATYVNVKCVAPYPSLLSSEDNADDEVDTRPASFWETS

[19] = target: Hepatocyte growth factor receptor (Homo sapiens) (UniProt P08581); details: at 1 µM
[20] = target: T2, Muscle, skeletal receptor tyrosine-protein kinase (Homo sapiens) (UniProt O15146); details: at 0.1 µM;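 also: values are mean inhibition of MuSK from the GSK PKIS kinase screening panel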
T2 sequence (whole entry): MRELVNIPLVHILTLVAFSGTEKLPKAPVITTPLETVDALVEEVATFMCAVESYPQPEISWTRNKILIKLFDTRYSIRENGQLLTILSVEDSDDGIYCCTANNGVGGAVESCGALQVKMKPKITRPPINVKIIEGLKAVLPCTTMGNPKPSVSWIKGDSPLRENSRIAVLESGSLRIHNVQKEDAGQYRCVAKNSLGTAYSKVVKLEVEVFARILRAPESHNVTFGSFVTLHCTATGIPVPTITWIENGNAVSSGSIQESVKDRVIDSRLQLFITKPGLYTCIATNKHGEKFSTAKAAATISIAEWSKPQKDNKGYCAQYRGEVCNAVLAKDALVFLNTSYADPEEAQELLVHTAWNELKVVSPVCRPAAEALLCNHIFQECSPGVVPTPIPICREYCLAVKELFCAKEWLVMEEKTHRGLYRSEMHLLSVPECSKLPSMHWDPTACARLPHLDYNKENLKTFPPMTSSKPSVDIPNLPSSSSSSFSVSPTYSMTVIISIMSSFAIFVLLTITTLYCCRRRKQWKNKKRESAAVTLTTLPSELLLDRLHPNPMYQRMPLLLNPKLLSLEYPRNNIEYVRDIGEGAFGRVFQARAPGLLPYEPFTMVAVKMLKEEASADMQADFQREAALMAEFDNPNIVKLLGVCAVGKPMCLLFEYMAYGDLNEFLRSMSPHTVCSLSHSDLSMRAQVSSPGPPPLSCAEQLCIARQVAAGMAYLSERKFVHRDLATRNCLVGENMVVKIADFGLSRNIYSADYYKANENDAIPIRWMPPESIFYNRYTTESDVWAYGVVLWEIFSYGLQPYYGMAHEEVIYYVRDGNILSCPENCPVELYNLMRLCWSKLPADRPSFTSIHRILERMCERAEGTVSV

Chain of Mast/stem cell growth factor receptor Kit (Homo sapiens) (P10721 whole entry): as the sequence (P10721 whole entry T670I) above, with I670T counted along it
Chain of Mast/stem cell growth factor receptor Kit (Homo sapiens), P10721 [D816V] (P10721 whole entry D816V): as the sequence (P10721 whole entry T670I) above, with I670T, D816V counted along it

SMILES	inhibition [1] [%]	inhibition [2] [%]	inhibition [3] [%]	inhibition [4] [%]	inhibition [5] [%]	inhibition [6] [%]	inhibition [7] [%]	inhibition [8] [%]	inhibition [9] [%]	inhibition [10] [%]	inhibition [11] [%]	inhibition [12] [%]	inhibition [13] [%]	inhibition [14] [%]	inhibition [15] [%]	inhibition [16] [%]	inhibition [17] [%]	inhibition [18] [%]	inhibition [19] [%]	inhibition [20] [%]
Nc1ncc(-c2cccc(S(N)(=O)=O)c2)c2scc(-c3ccc(F)c(Cl)c3)c12	98.1	-0.67	5.44	3.88	5.82	3.89	50.5	12.9	52.4	10.7	54.6	14	56.7	10.5	50	0.36	10.6	4.62	3.25	2.5
Fc1ccc(-c2cc(-c3c[nH]nc3-c3ccccn3)ccn2)cc1	6.81	1.94	4.27	4.29	8.03	-3.44	1.08	1.94	2.35	4.6	5.88	6.32	8.49	5.14	7.44	1.96	2	6.72	8.44	2.06
COc1cc2c(cc1Nc1nc(Nc3ccsc3C(N)=O)c3cc[nH]c3n1)N(C(=O)CN(C)C)CCC2(C)C	67.6	3.34	7.2	5.12	16.2	5.02	17.8	0.99	4.76	95.3	96.3	4.53	4.24	2.04	2.4	3.14	16.1	5.6	23.1	14.8
COc1ccc(-c2oc3ncnc(N)c3c2-c2ccc(NC(=O)Nc3cc(C(F)(F)F)ccc3F)cc2)cc1	96	2.85	5.19	11.8	88.3	25.5	78.6	21.1	83.9	4.21	11.2	48.4	94.8	43.3	93.2	11.7	66.5	9.34	63.2	96.6
CCCN1CCC(c2ccc(Nc3nc(Nc4cc(F)ccc4C(N)=O)c4cc[nH]c4n3)c(OC)c2)CC1	23.6	7.89	4.96	4.05	8.96	-2.53	1.43	2.44	9.44	94.6	95	6.55	11.2	4.92	7.3	2.18	20	8.25	22.9	4.34
COc1ccc2c(-c3ccnc(Nc4cccc(OC(F)(F)F)c4)n3)cnn2n1	45.9	7.04	6.99	2.93	11.2	-0.57	5.63	1.54	5.72	3.12	4.46	7.95	9.21	3.18	7.1	1.44	2.89	4.94	15.7	5.85
CCn1c(-c2nonc2N)nc2ccccc21	4.28	1.78	-1.08	2.82	0.55	1.72	1.6	0.68	3.03	5.66	1.66	3.33	2.16	2.02	0.98	-0.11	1.81	5.36	2.36	3.36
Cc1cccc2c1NC(=O)/C2=N\Nc1ccc(S(N)(=O)=O)cc1	34.3	1.59	-1.26	6.87	7.06	2.17	6.53	1.96	2.95	2.01	2	3.38	5.9	1.15	2.52	1.25	2.98	4.07	-0.51	2.77
c1ccc(-c2nc3n(c2-c2ccc4c(c2)OCO4)CCC3)nc1	1.73	2.63	0.34	2.34	2.64	-1.47	-1.27	0.66	3.01	0.09	0.36	1.78	2.26	0.94	0.92	1.83	0.66	2.27	-1.42	0.55
CCn1c(-c2nonc2N)nc2c(C#CC(C)(C)O)ncc(OC3CCNCC3)c21	3.87	4.97	6.05	1.16	-0.54	-0.47	0.39	2.33	4.05	1.83	3.06	4.34	4.35	2.01	2.89	3.67	2.19	5.39	-3.51	3.1
COc1cc(N2CCN(C(C)C)CC2)ccc1Nc1nc(Nc2ccc(F)cc2C(N)=O)c2cc[nH]c2n1	4.94	-1.16	2.56	-2.37	-1.31	-1.89	-1.36	2.34	4.79	93.5	96	2.75	2.96	1.54	1.29	4.46	8.43	7.18	0.66	1.72
CN(C)CCOc1ccc(-c2nc(-c3ccncc3)c(-c3ccc4c(c3)CC/C4=N\O)[nH]2)cc1	5.36	1.54	6.73	3.27	9.66	1.4	5.96	2.08	13.5	2.54	8.56	6.26	8.56	2.81	6.8	0.89	4.76	3.76	13.3	2.95
O=S(=O)(CCNCc1ccc(-c2ccc3ncnc(Nc4ccc(OCc5cccc(F)c5)c(Cl)c4)c3c2)o1)c1ccccc1	9.57	3.44	6.21	3.42	5.36	0.27	-1.16	3.99	8.49	5.14	5.42	6.84	7.64	3.9	4.05	3.42	7.37	-0.44	6.95	6.83
